Assay results published in PubChem BioAssay AID1159580 (chemical genetic matrix, 2015).
Several values for one entry are separate records, joined by “and”; a condition that tells them apart may be missing. Equal entries are not always repeated. Out of some 5,500 compounds screened, about 2,000 (36%) were called active. Roughly 18% stayed inconclusive and do not appear here. Cut-off read from the data, not from the text of the source: active = normalized growth mostly below about 0.91 (no sharp cut-off); inconclusive = no clear call, values can overlap the other calls; inactive = mostly above about 0.92. The list shows a part of the results.

Assay: chemical genetic growth profiling, strain panel (AID 1159580);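 note: tested at 20 µM; growth read once vehicle control cultures reached saturation at 30 °C; 1 = growth at the plate median or of vehicle wells; lower values mean less growth of the strain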
Conditions: S. cerevisiae deletion strains, growth OD

Measured: normalized growth

O=C(OC[C@H]1O[C@H](OC(=O)c2cc(O)c(O)c(OC(=O)c3cc(O)c(O)c(O)c3)c2)[C@H](OC(=O)c2cc(O)c(O)c(OC(=O)c3cc(O)c(O)c(O)c3)c2)[C@@H](OC(=O)c2cc(O)c(O)c(OC(=O)c3cc(O)c(O)c(O)c3)c2)[C@@H]1OC(=O)c1cc(O)c(O)c(OC(=O)c2cc(O)c(O)c(O)c2)c1)c1cc(O)c(O)c(OC(=O)c2cc(O)c(O)c(O)c2)c1
inactive: locus YBR171W, strain sec66, stronger effect = lower value 0.931 | locus YDL005C, strain med2, stronger effect = lower value 1.02 | locus YDR001C, strain nth1, stronger effect = lower value 0.998 | locus YDR392W, strain spt3, stronger effect = lower value 0.742 | locus YEL061C, strain CIN8 (second series), stronger effect = lower value 0.926 | locus YER155C, strain BEM2 (second series), stronger effect = lower value 0.99 | locus YGL227W, strain vid30, stronger effect = lower value 1 | locus YGL240W, strain doc1, stronger effect = lower value 0.979 | locus YHR079C, strain IRE1, stronger effect = lower value 1.05 | locus YJL115W, strain asf1, stronger effect = lower value 0.979 | locus YJL129C, strain trk1, stronger effect = lower value 0.872 | locus YJL154C, strain vps35, stronger effect = lower value 0.965 | locus YJR066W, strain TOR1, stronger effect = lower value 0.967
0.0975 (active) and 1.03 (inactive): locus YJL095W, strain BCK1, stronger effect = lower value
0.0838 (active) and 1.05 (inactive): locus YHR030C, strain SLT2, stronger effect = lower value
active: locus YAL013W, strain DEP1, stronger effect = lower value 0.088 | locus YAL021C, strain ccr4, stronger effect = lower value 0.273 | locus YAL026C, strain drs2, stronger effect = lower value 0.572 | locus YAL030W, strain snc1, stronger effect = lower value 0.889 | locus YBL061C, strain skt5, stronger effect = lower value 0.68 | locus YBR009C, strain hhf1, stronger effect = lower value 0.788 | locus YBR021W, strain FUR4, stronger effect = lower value 0.148 | locus YBR023C, strain chs3, stronger effect = lower value 0.537 | locus YBR229C, strain ROT2, stronger effect = lower value 0.0601 | locus YBR231C, strain swc5, stronger effect = lower value 0.581 | locus YBR279W, strain paf1, stronger effect = lower value 0.686 | locus YCL011C, strain gbp2, stronger effect = lower value 0.782 | locus YCL016C, strain dcc1, stronger effect = lower value 0.735 | locus YCL029C, strain bik1, stronger effect = lower value 0.0912 | locus YCL061C, strain MRC1, stronger effect = lower value 0.759 | locus YCL069W, strain vba3, stronger effect = lower value 0.8 | locus YCR088W, strain abp1, stronger effect = lower value 0.834 | locus YDL035C, strain GPR1, stronger effect = lower value 0.0826 | locus YDL040C, strain nat1, stronger effect = lower value 0.824 | locus YDL074C, strain BRE1, stronger effect = lower value 0.148 | locus YDL101C, strain DUN1, stronger effect = lower value 0.0829 | locus YDL134C, strain PPH21, stronger effect = lower value 0.0788 | locus YDL185W, strain tfp1, stronger effect = lower value 0.0903 | locus YDL192W, strain arf1, stronger effect = lower value 0.0892 | locus YDR069C, strain doa4, stronger effect = lower value 0.524 | locus YDR101C, strain arx1, stronger effect = lower value 0.0922 | locus YDR137W, strain rgp1, stronger effect = lower value 0.327 | locus YDR150W, strain NUM1, stronger effect = lower value 0.0891 | locus YDR159W, strain sac3, stronger effect = lower value 0.66 | locus YDR162C, strain NBP2, stronger effect = lower value 0.079 | locus YDR195W, strain ref2 0.839 | locus YDR297W, strain sur2, stronger effect = lower value 0.823 | locus YDR318W, strain mcm21, stronger effect = lower value 0.0987 | locus YDR334W, strain swr1, stronger effect = lower value 0.632 | locus YDR335W, strain msn5, stronger effect = lower value 0.747 | locus YDR388W, stronger effect = lower value 0.0902 | locus YDR502C, strain sam2, stronger effect = lower value 0.101 | locus YEL003W, strain gim4, stronger effect = lower value 0.748 | locus YEL037C, strain rad23, stronger effect = lower value 0.771 | locus YEL061C, strain CIN8, stronger effect = lower value 0.0806 | locus YER015W, strain faa2, stronger effect = lower value 0.531 | locus YER016W, strain bim1, stronger effect = lower value 0.8 | locus YER110C, stronger effect = lower value 0.111 | locus YER111C, strain swi4, stronger effect = lower value 0.404 | locus YER155C, strain BEM2, stronger effect = lower value 0.112 | locus YER167W, strain BCK2, stronger effect = lower value 0.0894 | locus YFR010W, strain ubp6, stronger effect = lower value 0.701 | locus YGL078C, strain dbp3, stronger effect = lower value 0.0891 | locus YGL086W, strain mad1, stronger effect = lower value 0.0871 | locus YGL167C, strain pmr1, stronger effect = lower value 0.724 | locus YGL173C, strain kem1, stronger effect = lower value 0.54 | locus YGL248W, strain PDE1, stronger effect = lower value 0.0713 | locus YGL253W, strain hxk2, stronger effect = lower value 0.796 | locus YGR078C, strain PAC10, stronger effect = lower value 0.084 | locus YGR135W, strain pre9, stronger effect = lower value 0.0994 | locus YGR229C, strain SMI1, stronger effect = lower value 0.102 | locus YGR252W, strain gcn5, stronger effect = lower value 0.231 | locus YHR013C, strain ard1, stronger effect = lower value 0.597 | locus YHR027C, strain rpn1, stronger effect = lower value 0.455 | locus YHR079C, strain IRE1 (second series), stronger effect = lower value 0.0958 | locus YHR094C, strain hxt1, stronger effect = lower value 0.0909 | locus YHR129C, strain ARP1, stronger effect = lower value 0.105 | locus YHR142W, strain chs7, stronger effect = lower value 0.535 | locus YHR200W, strain rpn10, stronger effect = lower value 0.0922 | locus YIL066C, strain RNR3, stronger effect = lower value 0.0729 | locus YIL073C, strain SPO22, stronger effect = lower value 0.167 | locus YIL125W, strain kgd1, stronger effect = lower value 0.0846 | locus YIR030C, strain dcg1, stronger effect = lower value 0.0869 | locus YJL092W, strain hpr5, stronger effect = lower value 0.866 | locus YJL095W, strain BCK1 (second series), stronger effect = lower value 0.789 | locus YJL134W, strain LCB3, stronger effect = lower value 0.0741 | locus YJL164C, strain tpk1, stronger effect = lower value 0.781 | locus YJL166W, strain qcr8, stronger effect = lower value 0.839 | locus YJL168C, strain set2, stronger effect = lower value 0.087 | locus YJL187C, strain SWE1 (second series), stronger effect = lower value 0.0725 | locus YJR043C, strain POL32, stronger effect = lower value 0.101
